From the supplement of paper PMC7411640
Where a name gives a salt, the structure may show the parent alone.

System: MDA-MB-468
Assay: phospho-S6 immunofluorescence (DAPI-normalised), per-plate z-score; higher = higher phospho-S6 signal (less pathway suppression)
Conditions: 24 h
Method: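 GPCR-targeted compound library (MedChemExpress HY-L006) tested on MDA-MB-468 PTEN-null TNBC cells in 384-well plates at 0.1, 1 or 10 uM, combined with vehicle, GDC0941 450 nM or lapatinib 1 uM, for 24 h. Phospho-S6 (S240/244) immunofluorescence normalised to DAPI and expressed as a per-plate z-score; values are the mean of biological triplicates.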

Structure (SMILES)	phospho-S6 immunofluorescence (z-score) (co-treatment: GDC0941 450 nM)	phospho-S6 immunofluorescence (z-score) (co-treatment: lapatinib 1 uM)	phospho-S6 immunofluorescence (z-score) (co-treatment: vehicle)
CC[C@@H](Nc1c(Nc2cccc(C(=O)N(C)C)c2O)c(=O)c1=O)c1ccc(C)o1 (compound 10 µM)	0.29	-0.41	2.26
O=C(Nc1cc(Cl)cc(Cl)c1)[C@H]1CCCC[C@H]1C(=O)O (compound 10 µM)	0.83	0.12	0.42
C=CCN1CCc2nc(N)sc2CC1 (compound 10 µM)	0.68	0.22	0.33
C[C@]12C=CC(=O)C=C1CC[C@@H]1[C@@H]2C(=O)C[C@@]2(C)[C@H]1CC[C@]2(O)C(=O)CO [Prednisone] (compound 10 µM)	0.55	1.24	0.94
COc1ccccc1OCCNCC(O)COc1cccc2[nH]c3ccccc3c12 (stereo not drawn) [Carvedilol] (compound 10 µM)	-4.07	-4.63	-3.59
Cc1ccc(F)cc1C(=O)Nc1ccc(C(=O)N2Cc3cccn3Cc3ccccc32)c(Cl)c1 [Lixivaptan] (compound 10 µM)	-2.79	-0.79	0.62
CCCc1nc(C(C)(C)O)c(C(=O)OCc2oc(=O)oc2C)n1Cc1ccc(-c2ccccc2-c2nnn[nH]2)cc1 [Olmesartan (medoxomil)] (compound 10 µM)	-0.4	-0.27	-0.03
COc1ccccc1N1CCN(CC(O)COc2cccc3ccccc23)CC1 (stereo not drawn) [Naftopidil] (compound 10 µM)	-0.13	-0.63	0.64
CC(CN(C)C)CN1c2ccccc2CCc2ccccc21 (stereo not drawn) [Trimipramine (maleate)] (compound 10 µM)	-1.05	-2.53	-0.39
COc1ccccc1Oc1c(NS(=O)(=O)c2ccc(C(C)(C)C)cc2)nc(-c2ncccn2)nc1OCCO [Bosentan (hydrate)] (compound 10 µM)	0.28	0.22	0.34
CN1C2CCCC1CC(NC(=O)c1nn(C)c3ccccc13)C2 (stereo not drawn) [Granisetron (Hydrochloride)] (compound 10 µM)	1.08	0.62	-0.01
O=C(CCCN1CCN(c2ccccn2)CC1)c1ccc(F)cc1 [Azaperone] (compound 10 µM)	0.08	0.77	0.8
O=C1CCC(c2ccccc2)(C2CCN(Cc3ccccc3)CC2)C(=O)N1 (stereo not drawn) [Benzetimide (hydrochloride)] (compound 10 µM)	0.5	-0.15	0.11
CC1OC2(CS1)CN1CCC2CC1 (stereo not drawn) [Cevimeline (hydrochloride hemihydrate)] (compound 10 µM)	0.65	-0.04	0.89
Clc1cccc(Cl)c1NC1=NCCN1 [Clonidine (hydrochloride)] (compound 10 µM)	0.37	0.75	1.03
COc1cc2c(cc1OC)CN(C(=O)[C@@H](NCc1ccncc1)C(C)(C)C)CC2 (compound 10 µM)	0.85	0.87	-0.05
CNC(=C[N+](=O)[O-])NCCSCc1csc(CN(C)C)n1 [Nizatidine] (compound 10 µM)	-1.38	0.52	1.38
CN1CCN2c3ccccc3Cc3ccccc3C2C1 (stereo not drawn) [Mianserin (hydrochloride)] (compound 10 µM)	1	-0.76	1.67
O=C(O)CCc1ccc(NCc2cccc(Oc3ccccc3)c2)cc1 (compound 10 µM)	-0.04	0.32	1.24
CC1CCN(CC[C@H]2CCCN2S(=O)(=O)c2cccc(O)c2)CC1 (compound 10 µM)	0.86	0.2	0.48
CN(C)CCC(c1ccc(Cl)cc1)c1ccccn1 (stereo not drawn) [Chlorpheniramine (maleate)] (compound 10 µM)	-5.85	-10.5	-8.97
CCCCC[C@H](O)/C=C/[C@H]1[C@H](O)CC(=O)[C@@H]1CCCCCCC(=O)O [Prostaglandin E1] (compound 10 µM)	-0.04	1.48	-0.27
CN(C)CC1CCOC1(c1ccccc1)c1ccccc1 (stereo not drawn) [AVex-73 hydrochloride] (compound 10 µM)	-0.82	-1.17	0.2
CCNC(=O)[C@@H]1CCCN1C(=O)[C@H](CCCNC(=N)N)NC(=O)[C@H](CC(C)C)NC(=O)[C@@H](COC(C)(C)C)NC(=O)[C@H](Cc1ccc(O)cc1)NC(=O)[C@H](CO)NC(=O)[C@H](Cc1c[nH]c2ccccc12)NC(=O)[C@H](Cc1cnc[nH]1)NC(=O)[C@@H]1CCC(=O)N1 [Buserelin (Acetate)] (compound 10 µM)	0.78	0.63	0.53
OCCOCCN1CCN(Cc2cccc(Oc3ccccc3)c2)CC1 (compound 10 µM)	-0.36	0.35	-1.04
Cc1cc2c(s1)Nc1ccccc1N=C2N1CCN(C)CC1 [Olanzapine] (compound 10 µM)	0.77	0.3	0.35
